Among the test systems are SK-MEL-2 melanoma; EKVX NSCLC; SN12C renal; UO-31 renal; TK-10 renal; ACHN renal; A498 renal; CCRF-CEM leukemia; MOLT-4 leukemia; SR leukemia; RPMI-8226 leukemia; OVCAR-8 ovarian; OVCAR-5 ovarian; OVCAR-4 ovarian; SK-OV-3 ovarian; IGROV1 ovarian; OVCAR-3 ovarian; HS 578T breast; CAKI-1 renal; NCI/ADR-RES ovarian.
Holding throughout (assay): NCI-60 one-dose screen, 48 h (100 = growth as untreated, 0 = no growth, -100 = all killed)
Common to all, as to conditions: 10 µM

We go through nine compounds from PubChem BioAssay (NCI).

About 83,000 compounds went through this panel and 20% of them were active in at least one assay; those are over-represented in the sample as a whole.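 Compound tested at a single concentration for 48 hours in 96-well plates; a percent growth value below 10 was scored as active.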 Unmarked numbers belong to inactive results. Calls of active or inactive are those of the source.

With `CCOC(=O)c1cc(C(=O)c2cc(OC)c(OC)c(OC)c2)n2ccc(-c3cc[n+](CC(=O)c4cc(OC)c(OC)c(OC)c4)cc3)cc12`, the growth with SK-MEL-2 melanoma was 101%; with EKVX NSCLC, 107%; in the assay on SN12C renal, 84.6%; with UO-31 renal it was 66.1%; in the assay on TK-10 renal it was 13.5%; in the assay with ACHN renal, 90.7%. Further, the growth is 80.4% in the assay on A498 renal; -15% (active) in the assay with CCRF-CEM leukemia; -9.13% (active) with MOLT-4 leukemia; -16.4% (active) with SR leukemia; -22.2% (active) in the assay with RPMI-8226 leukemia; 7.09% (active) in the assay on OVCAR-8 ovarian. Moreover, the growth in the assay on OVCAR-5 ovarian was 92.5%; in the assay with OVCAR-4 ovarian, -33.2% (active); in the assay on SK-OV-3 ovarian, 99.3%; in the assay on IGROV1 ovarian it was 83.2%; in the assay with OVCAR-3 ovarian, 82%; with HS 578T breast, 69.4%.

As to `O=C1c2ccccc2-c2c1c1cccnc1c(=O)n2C[C@H](O)CO`, the growth in the assay on SK-MEL-2 melanoma was 101%; in the assay on EKVX NSCLC, 79.3%; in the assay on SN12C renal, 35.6%; in the assay on UO-31 renal it was 49.9%; with TK-10 renal it was 84.7%; in the assay with ACHN renal, 27.6%. Also, the growth was 65.5% in the assay with CAKI-1 renal; 9.69% (active) with MOLT-4 leukemia; 11.6% in the assay on SR leukemia; 58.7% with OVCAR-8 ovarian; 104% in the assay with OVCAR-5 ovarian; 92.5% in the assay with OVCAR-4 ovarian. Moreover, the growth is 60.3% in the assay on SK-OV-3 ovarian; 50.4% in the assay on IGROV1 ovarian; 79.6% with OVCAR-3 ovarian; 85.1% with HS 578T breast; 88.1% with NCI/ADR-RES ovarian.

Turning to `CCn1c2ccc(O)cc2c2c(C)c3c[n+](C)ccc3c(C)c21`, the growth was 40.9% in the assay with SK-MEL-2 melanoma; 73.7% in the assay on EKVX NSCLC; -32.6% (active) in the assay with SN12C renal; 64.2% in the assay with UO-31 renal; 45.6% in the assay with TK-10 renal; 60.6% in the assay on ACHN renal. Further, the growth in the assay on CAKI-1 renal is 85.2%; in the assay with MOLT-4 leukemia it was 17.8%; with SR leukemia, 21.2%; with OVCAR-5 ovarian, 88.7%; in the assay on SK-OV-3 ovarian, 71.2%; with IGROV1 ovarian it was 53.8%. In addition, the figures for the growth in the assay with OVCAR-3 ovarian, with HS 578T breast and in the assay on NCI/ADR-RES ovarian were 37.8%, -0.0943% (active) and 81%, respectively.

`N#Cc1c(-c2ccc(Cl)cc2)cc(-c2cc(O)ccc2O)nc1N`: the growth in the assay with SK-MEL-2 melanoma is 31.2%; in the assay with EKVX NSCLC it was 42.9%; in the assay with SN12C renal it was -2.03% (active); in the assay on UO-31 renal it was 59%; with TK-10 renal, 79.6%; with ACHN renal, 8.35% (active). Further, the growth was 82.8% in the assay on CAKI-1 renal; 11.3% in the assay on MOLT-4 leukemia; 21.7% in the assay with SR leukemia; 1.52% (active) with OVCAR-8 ovarian; 86.6% in the assay on OVCAR-5 ovarian; 22.9% with OVCAR-4 ovarian. Moreover, the growth with SK-OV-3 ovarian was 45.2%; with IGROV1 ovarian, 7.29% (active); in the assay on OVCAR-3 ovarian it was -17.2% (active); with NCI/ADR-RES ovarian it was 65.3%.

For `CCN(CC)CCNc1ccc(C)c2sc3cc(Cl)ccc3c(=O)c12`, the growth in the assay with SK-MEL-2 melanoma was 36.5%; in the assay with EKVX NSCLC, 71.3%; in the assay with SN12C renal it was 35.6%; with UO-31 renal, 26.9%; with TK-10 renal it was 50.6%; in the assay with ACHN renal, 28.1%. In addition, the growth with A498 renal was 53.5%; with CCRF-CEM leukemia it was 11.6%; in the assay on MOLT-4 leukemia it was 1.35% (active); in the assay on SR leukemia it was -30.4% (active); with RPMI-8226 leukemia, -4.34% (active); in the assay on OVCAR-8 ovarian, 45.9%. In addition, the growth in the assay with OVCAR-5 ovarian is 64.3%; in the assay on OVCAR-4 ovarian it was 52.1%; with SK-OV-3 ovarian, 64.2%; in the assay on IGROV1 ovarian, 20.4%; in the assay on OVCAR-3 ovarian, 59.1%; with HS 578T breast it was 43.3%. Also, the growth in the assay with NCI/ADR-RES ovarian is 51.1%.

On to `COc1cc(-c2nn(-c3ccc(NC(=O)NCCCNC(=O)c4ccccc4)cc3)cc2-c2ccncc2)ccc1Cl`, for which the growth is 18% in the assay on SK-MEL-2 melanoma; 51.4% in the assay with EKVX NSCLC; 54.5% with SN12C renal; 29.6% with UO-31 renal; 59.3% in the assay with TK-10 renal; 23.7% with ACHN renal. For the same compound, the growth is 12.7% with A498 renal; 14.5% with CCRF-CEM leukemia; 23.5% in the assay with MOLT-4 leukemia; 20.2% in the assay with SR leukemia; -3.49% (active) in the assay on RPMI-8226 leukemia; 20.6% in the assay with OVCAR-8 ovarian. Also, the growth in the assay with OVCAR-5 ovarian is 53%; in the assay on OVCAR-4 ovarian it was 44.4%; with SK-OV-3 ovarian, 23.8%; in the assay on IGROV1 ovarian, 38.1%; in the assay on OVCAR-3 ovarian, 20.6%; in the assay on HS 578T breast, 40%. The growth in the assay with NCI/ADR-RES ovarian was 69.4%.

On to `O=[N+]([O-])c1cc(Cl)cc(Cl)c1O`, for which the growth in the assay on SK-MEL-2 melanoma is 103%; in the assay with EKVX NSCLC it was 96%; in the assay with SN12C renal it was 101%; with UO-31 renal it was 84%; with TK-10 renal, 95.1%; in the assay with ACHN renal, 99.4%. Further, the growth was 106% in the assay on A498 renal; 98.7% in the assay on CCRF-CEM leukemia; 106% in the assay on MOLT-4 leukemia; 103% in the assay with SR leukemia; 103% in the assay with RPMI-8226 leukemia; 103% in the assay on OVCAR-8 ovarian. Besides, the growth in the assay on OVCAR-5 ovarian was 103%; in the assay with OVCAR-4 ovarian it was 108%; in the assay on SK-OV-3 ovarian, 91.3%; in the assay with IGROV1 ovarian, 104%; with OVCAR-3 ovarian, 109%; in the assay with HS 578T breast, 97.6%. Also, the growth in the assay with NCI/ADR-RES ovarian is 97.6%.

Take `COc1ccc([C@H]2[C@H](C(=O)Nc3cccnc3)c3ccccc3C(=O)N2c2ccccc2)cc1`: the growth in the assay with SK-MEL-2 melanoma is 86.2%; in the assay with EKVX NSCLC, 94.5%; in the assay with SN12C renal it was 99.4%; with UO-31 renal, 99.5%; with TK-10 renal, 93%; in the assay on ACHN renal, 90.3%. Also, the growth with CAKI-1 renal was 93.7%; in the assay on MOLT-4 leukemia, 77.5%; with SR leukemia, 46.3%; with OVCAR-8 ovarian it was 96.1%; with OVCAR-5 ovarian it was 114%; in the assay on OVCAR-4 ovarian it was 98.2%. Moreover, the growth in the assay with SK-OV-3 ovarian is 96.4%; in the assay on IGROV1 ovarian it was 81.4%; with OVCAR-3 ovarian, 100%; in the assay on HS 578T breast, 71%; in the assay on NCI/ADR-RES ovarian, 97%.

With `CN(C)CCOc1cccc(NC2=C(Cl)C(=O)C(Nc3cccc(OCCN(C)C)c3)=C(Cl)C2=O)c1`, the growth with SK-MEL-2 melanoma is -73.8% (active); in the assay with EKVX NSCLC, -92.3% (active); with SN12C renal it was -76.3% (active); with UO-31 renal, -100% (active); with TK-10 renal, -100% (active); with ACHN renal it was -100% (active). The growth with A498 renal is 77.1%; in the assay on CCRF-CEM leukemia, -26.6% (active); in the assay on MOLT-4 leukemia, -38.5% (active); in the assay on SR leukemia, -18.2% (active); in the assay on RPMI-8226 leukemia it was -46.9% (active); in the assay with OVCAR-8 ovarian it was -94.9% (active). Further, the growth with OVCAR-5 ovarian was -53.9% (active); in the assay with OVCAR-4 ovarian it was -100% (active); with SK-OV-3 ovarian it was 94.9%; in the assay with IGROV1 ovarian, -76.6% (active); in the assay on OVCAR-3 ovarian, -97.3% (active); in the assay on HS 578T breast, 0.785% (active).
